High-throughput results as filed in PubChem BioAssay.
Sampled rows, rich in hits. Any-hit rate of the full collection: about 21%.
Shiga toxin inh: A qHTS for Small Molecule Inhibitors of Shiga Toxin | Vero cells, Shiga toxin protein synthesis inhibition reporter | inhibition, % at 38.7 µM | hit rate 9.2% among 290,000 | AID 2315, 2010; in the data active = inhibition mostly above about 28%, no sharp cut-off; inactive = mostly below about 43%
Pf growth 48h: Primary qHTS for delayed death inhibitors of the malarial parasite plastid, 48 hour incubation; P. falciparum luciferase growth in erythrocytes, 48 h; hit rate 5.9% among 310,000; Potency, µM (top dose mostly 28.7 µM), hits mostly inhibitors
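A one-generation exposure of luciferase-tagged malaria parasites in RPMI 1640/Albumax erythrocyte culture, 37 C and 5% CO2. Inhibition is inferred from decreased luminescence after adding detection reagent.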
Cycloheximide cs: Cycloheximide Counterscreen for Small Molecule Inhibitors of Shiga Toxin | cell reporter, cycloheximide protein synthesis inhibition counterscreen | max response, % | hit rate 12% among 300,000 | AID 2314, 2010; in the data active = max response mostly above about 13%, no sharp cut-off; inactive = mostly below about 14%; also: read at 38.3 µM for the half of the compounds with a filed dose
HCMV inh: qHTS Assay for inhibitors of the human cytomegalovirus (HCMV). HFF cells, HCMV-luciferase reporter, 72 h; stronger effect = lower value. activity change, negative = inhibition, % at 57.5 µM. hit rate 4.5% among 410,000. AID 1259415, 2018; in the data active = activity change below about -60%; inconclusive = no clear call, values can overlap the other calls; inactive = above about -39%
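Inhibition of viral replication was scored as loss of reporter luminescence in HFFs infected with HCMV-luciferase (MOI 1 PFU/cell) for 72 h; compounds tested at 2 doses, normalized to buffer and Salinomycin controls.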
Pf growth 96h: Primary qHTS for delayed death inhibitors of the malarial parasite plastid, 96 hour incubation. P. falciparum luciferase reporter growth, 96 h. Potency, µM (titrated, usually from 28.7 µM), actives largely listed as inhibitors. hit rate 6.9% among 320,000. AID 504834, 2011
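Parasite growth measured via integrated firefly luciferase reporter in P. falciparum. Infected erythrocytes at 2% hematocrit, 0.05% parasitemia final were treated 96 hours at 37 C under 5% CO2, and luminescence was read.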
HCV inh: qHTS Assay for Inhibitors of Hepatitis C Virus (HCV) | Huh7.5.1 HCVcc-Cre infection, luciferase reporter, 44 h | Potency, µM (series often up to 41.8 µM), usual class: inhibitors | hit rate 3.4% among 340,000 | AID 651820, 2012
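A cell-based infection assay in which seeded cells (1,000 per well) receive test compound after 4 h, are inoculated with HCVcc-Cre at approximately 0.5 moi, and are incubated 44 h before luminescence detection.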
A number is an active result; – = inactive; ? = inconclusive; · = no result given; [ ] = another dose, or the depositor's remark. Unless noted, calls follow the shape of the dose curve; as a rule, active = well fitted inhibition curve with a large enough effect; inconclusive = small, poorly fitted or top-dose-only effect, or another doubt; inactive = no such curve, though single readings can be large or run the other way.

SMILES	Shiga toxin inh	Pf growth 48h	Cycloheximide cs	HCMV inh	Pf growth 96h	HCV inh
O=C(COc1ccc(-n2ccnc2)cc1)Nc1cccc(Cl)c1	–	–	–	-64	?	?
CCCCCCCCC(=O)N/N=C(\C)c1ccc(O)cc1O	–	–	–	–	?	?
Cc1ccc2oc(=O)c(/C=C(\O)c3cccs3)nc2c1	77	–	72	–	?	–
CN(C(=O)c1cccc(NC(=O)Cc2cccc(NC(=O)C3CCN(C(=O)C4CCCCC4)CC3)c2)c1)C1CC1	·	·	·	–	·	–
COc1cc(C(=O)NC2CCN(C)CC2)ccc1Nc1ncc2c(n1)N(C1CCCCC1)CCC(=O)N2C	·	·	·	?	·	1.8µM
COc1ccc(-c2csc(N(CC3CCCO3)C(=O)c3ccco3)n2)cc1 (stereo not drawn)	–	?	–	–	?	?
COc1cc(-c2ccc3sc(-c4ccsc4)c(C#CCO)c3c2)cc(OC)c1OC	·	11.7µM	·	–	?	3.16µM
O=C(CSc1nc2cccnc2n1Cc1ccccc1)NCc1ccco1	–	?	–	–	·	–
CN1N=C2c3ccccc3CCCC2C1c1ccc(F)cc1 (stereo not drawn)	76	–	39	–	–	–
COc1ccc(CC(=O)Nc2cc(S(=O)(=O)N3CCOCC3)ccc2N2CCCC2)cc1	·	·	·	–	·	·
COc1cccc(C(=O)Nc2nnc(CCS(=O)(=O)c3ccc(C)cc3)s2)c1	–	–	–	–	–	–
CC(C)CC(C(=O)OCC(=O)c1c(N)n(C)c(=O)n(C)c1=O)N1C(=O)C2CC=CCC2C1=O (stereo not drawn)	–	–	–	–	–	–
O=C(N=Nc1c(O)n(Cc2ccccc2)c2ccccc12)c1ccncc1	–	11.7µM	–	–	13.1µM	–
CCC(C(=O)NCc1ccc(OC)c(OC)c1)n1nc(C)c2c(C)n(-c3ccc(C)cc3)nc2c1=O (stereo not drawn)	·	·	·	-74	·	·
Cc1nc2ccccc2c(=O)n1/N=C/c1ccccc1O	88	–	37	–	–	–
COc1ccc(NC(=O)NC[C@@H]2CC[C@@H](Cc3ccc(-c4ccccc4)cc3)O2)cc1	·	·	·	–	·	4.47µM
CCCOc1ccc(/C(O)=C2/C(=O)C(=O)N(CCN(C)C)C2c2ccco2)cc1 (stereo not drawn)	74	–	37	–	?	–
COc1ccc2c(C)c(Cc3ccccc3)c(=O)oc2c1OC	–	12µM	–	–	–	?
CCCn1nnc(NC(=O)c2ccc(OC)cc2)n1	–	·	37	–	–	–
O=C1C2C3C=CC(C3)C2C(=O)N1c1cccc2cccnc12 (stereo not drawn)	–	–	–	–	5.86µM	–
Cc1ccc2sc(N(CCCN(C)C)C(=O)c3ccc(S(=O)(=O)N4CCc5ccccc5C4)cc3)nc2c1C	·	?	·	–	?	?
C=CCN1C(=O)C(Cc2ccc(OC)cc2)S/C1=N\N=C\c1cccs1 (stereo not drawn)	–	·	–	–	?	–
OCCC1CN(Cc2ccccc2-c2ccco2)CCN1C1CCCC1 (stereo not drawn)	–	9.3µM	–	–	?	–
CCCCCC(=O)N/N=C(\C)c1ccccn1	–	1.65µM	–	-98.9	?	?
CC(=O)Nc1ccc(C)cc1-c1nc2ccccc2n(Cc2cccc(Br)c2)c1=O	·	·	·	–	·	·
SMILES	Shiga toxin inh	Pf growth 48h	Cycloheximide cs	HCMV inh	Pf growth 96h	HCV inh
CCn1c(SCC(=O)Nc2nccs2)nnc1-c1ccc(C)cc1	–	–	–	–	–	–
Cc1ccc(/C=C/C(=O)N2CCC(Cc3ccccc3)CC2)cc1	–	–	–	–	?	–
CCN1CCN(C(=O)/C=C/c2cccc(Cl)c2)CC1	–	–	14.6	–	–	–
Cc1nc2nc(SCC(=O)N(C)Cc3ccccc3)nn2c(C)c1Cc1ccccc1Cl	·	·	·	–	·	·
COC(=O)C(Nc1cc(OC)ccc1OC)(c1ccc(F)cc1)C(Nc1cc(OC)ccc1OC)c1ccc(Br)cc1 (stereo not drawn)	·	·	·	–	·	·
COc1cccc2sc(N(CCCN(C)C)C(=O)c3ccc(S(=O)(=O)N4CCc5ccccc5C4)cc3)nc12	–	?	–	?	–	?
COc1ccc(Cn2c(=O)c3cccnc3n(CC(=O)Nc3c(C)cc(C)cc3C)c2=O)cc1	·	·	·	–	·	·
O=C(CN1CCOCC1)Nc1ccc([N+](=O)[O-])cc1	–	–	–	–	?	–
COc1ccc(/C(O)=C/C(=O)C(=O)Nc2c(C)n(C)n(-c3ccccc3)c2=O)cc1	–	–	–	–	7.4µM	–
CC1CN(C(=O)c2cccc(COc3ccccc3Cl)c2)CC(C)O1 (stereo not drawn)	135	–	40	–	?	–
Cc1ccc(-c2cnc(-c3ccncc3)o2)cc1	95.2	–	33.2	–	·	?
O=C(NC(=S)Nc1ccc2[nH]c(=O)[nH]c2c1)c1ccccc1F	–	–	–	–	–	–
